Source: PubChem BioAssay (NCI)
This is part of a sample that, as a whole, favours compounds with a hit. Of some 83,000 tested, about 20% had one in any assay.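 Compound tested at a single concentration for 48 hours in 96-well plates; a percent growth value below 10 was scored as active.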 The source made the active and inactive calls.

system: PC-3 prostate; experiment: NCI-60 one-dose screen, 48 h (100 = growth as untreated, 0 = no growth, -100 = all killed); details: 10 µM

Row | SMILES | growth
1 | CCOS(=O)(=O)c1c(C(C)C)cc(C(C)C)cc1C(C)C | 96% (inactive)
2 | CC(C)CCN(CCC(C)C)CC(=O)Nc1ccc(S(=O)(=O)c2ccc(NC(=O)CN(CCC(C)C)CCC(C)C)cc2)cc1 | 39.7% (inactive)
3 | O=C(N/N=C/c1cc([N+](=O)[O-])ccc1O)c1cccc2ccccc12 | 41.4% (inactive)
4 | COc1cc(Cc2cc(-c3ccccc3)n[nH]c2=O)cc(OC)c1OC | 61.9% (inactive)
5 | C1CN(CC2CCC(CN3CCOCC3)O2)CCO1 (stereo not given) | 105% (inactive)
6 | Cc1cc(=O)n2nnc3cc(Cl)c(Cl)cc3n12 | 94.4% (inactive)
7 | CC(=O)N[C@H](C(=O)N[C@@H](CCCNC(=N)N)C(=O)N[C@@H](CCCCN)C(=O)N[C@@H](CCCNC(=N)N)C(=O)N[C@]1(C)CCCCCC/C=C\CCC[C@@](C)(C(=O)N[C@@H](CCCNC(=N)N)C(=O)N[C@@H](CCC(=O)O)C(=O)N[C@@H](CC(C)C)C(=O)N[C@H](C(=O)N[C@@H](CCC(=O)O)C(N)=O)C(C)C)NC(=O)[C@H](CCC(N)=O)NC(=O)[C@H](CC(C)C)NC(=O)[C@H](CC(C)C)NC(=O)[C@H](CCCNC(=N)N)NC(=O)[C@H](CCCNC(=N)N)NC(=O)[C@H](CC(C)C)NC1=O)C(C)C | -4.64% (active)
8 | Cc1ccc(/C=C2/C(=O)N(C)c3ccc(S(=O)(=O)Nc4ccc(C(C)(C)C)cc4)cc32)s1 | 56.6% (inactive)
9 | CC(=O)[C@H]1CC[C@]2(C)[C@@H]1CC[C@@H]1[C@@]3(C)CC(CCC#N)(CCC#N)C(=O)C(C)(C)[C@@H]3CC[C@]12C | 93.8% (inactive)
10 | O=C(CCn1cnc2c(cc(-c3ccccc3)n2-c2ccccc2)c1=O)Nc1ccc(F)cc1 | 68.6% (inactive)
11 | Cc1c(Cl)cccc1NC(=O)CN1CCOCC1 | 102% (inactive)
12 | CC(C)(C)OC(=O)CN1CCc2c(sc3ncnc(N/N=C/c4cccc5ccccc45)c23)C1 | 31.9% (inactive)
13 | CCn1c(SCc2ccc(C)cc2)nnc1-c1nn(-c2ccc(Cl)cc2Cl)c(-c2ccc(Cl)cc2)c1C | 5.63% (active)
14 | O=C(Nc1nc(-c2ccccc2)nc2c1sc(=S)n2-c1ccccc1)C(F)(F)F | 79.5% (inactive)
15 | Cc1c[nH]c(=O)n(Cc2nnc(CCC(=O)c3nc4ccccc4[nH]3)o2)c1=O | 19.3% (inactive)
16 | CCCCN(CCCC)C(=O)[C@H](CC)[C@@H]1CC[C@@H](C)[C@@H]([C@H](C)[C@@H](O)[C@@H](C)C(=O)[C@H](CC)C2O[C@]3(C=CC(=O)[C@]4(CC[C@@](C)([C@H]5CC[C@](O)(CC)[C@H](C)O5)O4)O3)[C@H](C)C[C@@H]2C)O1 (stereo not given in full) | 12.5% (inactive)
17 | CCN(CC)CCOc1cccc2c1C(=O)c1ccccc1C2=O | 83.5% (inactive)
18 | COc1cc(OC)c2c(=O)c(O)c(-c3ccccc3)oc2c1 | 67.1% (inactive)
19 | COc1ccc(-c2cc(-c3ccccc3)nc(SCCCC(=O)NO)n2)cc1 | 9.65% (active)
20 | COc1cc(-c2nn(-c3ccc(NC(=O)NCCNS(=O)(=O)c4ccc(F)cc4)cc3)cc2-c2ccncc2)ccc1Cl | 8.93% (active)

Row | SMILES | growth
21 | Cc1[nH]c2ccccc2c1/C=N/Nc1ncnc2sc3c(c12)CCN(CC(=O)OC(C)(C)C)C3 | 69.2% (inactive)
22 | O=C1CSC(=S)N1/N=C/c1ccc(Cl)s1 | 98.1% (inactive)
23 | O=C(CC(CC(=O)c1ccccc1)c1ccccc1O)c1ccccc1 | 81% (inactive)
24 | CCOC(=O)c1cc(C(=O)c2cc(OC)cc(OC)c2)n2nc(C)ccc12 | 25% (inactive)
25 | CCCc1cn(CC(=O)Nc2nc3ccccc3s2)nn1 | 96.3% (inactive)
26 | CC(CN(C)C)Oc1ccc(OC(C)CN(C)C)c2c1C(=O)c1ccccc1C2=O (stereo not given) | 38.3% (inactive)
27 | COc1cc(-c2nn(-c3cccc(NC(=O)NCCNC(=O)c4cccc(C(F)(F)F)c4)c3)cc2-c2ccncc2)ccc1Cl | 17.6% (inactive)
28 | Cc1ccc(NCCNCC(C)(C)O)c2c(=O)c3ccc(Cl)cc3sc12 | 36.8% (inactive)
29 | CNS(=O)(=O)Oc1ccc(-c2sc3cc(OS(=O)(=O)NC)ccc3c2C(=O)c2ccc(OCCN3CCCCC3)cc2)cc1 | 42.4% (inactive)
30 | CN(C)CCOc1ccccc1NC1=C(Cl)C(=O)C(Nc2ccccc2OCCN(C)C)=C(Cl)C1=O | 84.3% (inactive)
31 | COc1cc(-c2nn(-c3cccc(NC(=O)CCNc4ccc(N5CCOCC5)cc4)c3)cc2-c2ccncc2)ccc1Cl | 8.06% (active)
32 | C=CCSC(CC)(CC)C(=O)NC | 101% (inactive)
33 | Cc1c(Cl)cccc1NC(=O)CCCl | 94.3% (inactive)
34 | CC(=O)C1N=NCC1c1ccccc1 (stereo not given) | 95.5% (inactive)
35 | CCN(CC)CCOc1cccc2c1C(=O)c1cccc(OCCN(CC)CC)c1C2=O | 32.2% (inactive)
36 | CC(C)(C)OC(=O)CN1CCc2c(sc3ncnc(N/N=C/c4ccccc4Br)c23)C1 | 47.9% (inactive)
37 | N#CCc1csc(Cc2ccccc2)n1 | 109% (inactive)
38 | Clc1ccc(C2=NN=C3C(Cc4ccccc4)=Nc4ccccc4N3C2)cc1 | 65.1% (inactive)
39 | CCN(CC)CC(=O)N(CC)c1ccc(C)c(Cl)c1 | 88.2% (inactive)
40 | COc1cc(-c2csc(NC(=O)Nc3ccc(Cl)c(C(F)(F)F)c3)n2)cc(OC)c1OC | -0.311% (active)
